Test results as given in publication PMC7862700, “An all-to-all approach to the identification of sequence-specific readers for epigenetic DNA modifications on cytosine”.

How the values were obtained:
Test in all cases: DAPPL (digital affinity profiling via proximity ligation, sequencing); 10 mM Tris-HCl pH 7.5, 50 mM NaCl, 1 mM DTT, 4% glycerol, room temperature, 30 min; GST-TFs on glutathione beads, 16-mer random dsDNA library, 0.1% formaldehyde crosslink after washing; high values mean tight binding
FLI1 = target: T1, FLI1 (Homo sapiens, UniProt Q01543 1-452); conditions: protein: recombinant; tags: N-terminal GST; dsDNA, one strand shown
T1 sequence: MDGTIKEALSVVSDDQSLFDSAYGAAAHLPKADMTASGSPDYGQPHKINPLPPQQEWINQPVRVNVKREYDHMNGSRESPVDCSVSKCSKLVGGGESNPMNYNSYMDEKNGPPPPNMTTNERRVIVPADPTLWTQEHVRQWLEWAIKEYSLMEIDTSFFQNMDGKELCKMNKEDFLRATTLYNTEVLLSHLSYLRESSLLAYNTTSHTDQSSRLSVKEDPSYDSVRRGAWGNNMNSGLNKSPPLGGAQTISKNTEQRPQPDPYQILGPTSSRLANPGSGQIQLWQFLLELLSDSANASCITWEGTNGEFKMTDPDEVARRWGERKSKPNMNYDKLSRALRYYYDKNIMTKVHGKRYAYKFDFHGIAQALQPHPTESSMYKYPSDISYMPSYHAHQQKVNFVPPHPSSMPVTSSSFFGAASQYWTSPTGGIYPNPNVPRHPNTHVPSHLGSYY
How it was run: (§1)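 Sequencing on an Illumina NextSeq500 followed washing, crosslinking with 0.1% formaldehyde, proximity ligation (BsaI/T4 ligase, 1 h, 37 °C) and PCR amplification of pools that had been incubated for 30 min at room temperature with 200 nmole of a random double-stranded 16-mer DNA library in Tris/NaCl/DTT/glycerol buffer. Each pool held DNA-barcoded human transcription factors, expressed in yeast as GST fusions and captured on glutathione beads, plus a tag-only sample. Binding signal is a hexamer's read frequency for a factor divided by its frequency in the tag-only sample.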

ELK1 = target: T2, ELK1 (Homo sapiens, UniProt P19419 1-428); conditions: protein: recombinant; tags: N-terminal GST; dsDNA, one strand shown
T2 sequence: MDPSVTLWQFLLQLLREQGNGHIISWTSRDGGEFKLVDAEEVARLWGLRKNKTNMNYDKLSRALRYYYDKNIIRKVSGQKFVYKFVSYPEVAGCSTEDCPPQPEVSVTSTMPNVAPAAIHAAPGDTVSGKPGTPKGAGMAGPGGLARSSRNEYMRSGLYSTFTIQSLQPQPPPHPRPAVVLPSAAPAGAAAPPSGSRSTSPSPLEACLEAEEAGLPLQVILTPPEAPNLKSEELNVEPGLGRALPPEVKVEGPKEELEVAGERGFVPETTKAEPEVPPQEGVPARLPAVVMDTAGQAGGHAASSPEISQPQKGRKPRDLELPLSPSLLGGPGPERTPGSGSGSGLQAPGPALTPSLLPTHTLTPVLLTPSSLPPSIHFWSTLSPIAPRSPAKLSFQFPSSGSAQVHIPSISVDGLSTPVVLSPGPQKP
How it was run: as §1

GABPA = target: T3, GABPA (Homo sapiens, UniProt Q06546 1-454); conditions: protein: recombinant; tags: N-terminal GST; dsDNA, one strand shown
T3 sequence: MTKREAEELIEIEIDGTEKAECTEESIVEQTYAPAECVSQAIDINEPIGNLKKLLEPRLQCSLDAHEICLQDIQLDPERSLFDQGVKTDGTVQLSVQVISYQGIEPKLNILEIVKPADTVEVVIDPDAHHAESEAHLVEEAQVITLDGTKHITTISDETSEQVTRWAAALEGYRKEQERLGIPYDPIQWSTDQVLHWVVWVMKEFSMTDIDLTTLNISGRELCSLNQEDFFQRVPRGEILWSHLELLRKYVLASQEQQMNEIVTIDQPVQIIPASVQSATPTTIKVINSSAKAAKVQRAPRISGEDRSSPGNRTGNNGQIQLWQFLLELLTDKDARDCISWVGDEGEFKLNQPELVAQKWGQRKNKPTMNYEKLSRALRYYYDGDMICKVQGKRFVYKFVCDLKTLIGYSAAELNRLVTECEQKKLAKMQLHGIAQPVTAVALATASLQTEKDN
How it was run: as §1

ERG = target: T4, ERG (Homo sapiens, UniProt P11308 1-479); conditions: protein: recombinant; tags: N-terminal GST; dsDNA, one strand shown
T4 sequence: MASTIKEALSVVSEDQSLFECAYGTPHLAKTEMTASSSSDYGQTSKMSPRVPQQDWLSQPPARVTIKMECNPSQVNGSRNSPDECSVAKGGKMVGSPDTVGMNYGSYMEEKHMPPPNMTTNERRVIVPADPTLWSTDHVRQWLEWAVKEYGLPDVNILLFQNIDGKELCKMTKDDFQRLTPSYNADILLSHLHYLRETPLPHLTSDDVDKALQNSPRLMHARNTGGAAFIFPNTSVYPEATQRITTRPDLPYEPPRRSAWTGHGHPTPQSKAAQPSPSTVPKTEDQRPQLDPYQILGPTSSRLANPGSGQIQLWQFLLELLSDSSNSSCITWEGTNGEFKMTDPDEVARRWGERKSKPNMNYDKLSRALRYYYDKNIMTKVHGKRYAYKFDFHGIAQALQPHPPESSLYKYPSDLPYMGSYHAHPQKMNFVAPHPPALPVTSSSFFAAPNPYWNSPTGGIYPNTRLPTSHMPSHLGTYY
How it was run: as §1

ELF1 = ELF1 (Homo sapiens, UniProt P32519 1-619); conditions: protein: recombinant; tags: N-terminal GST; dsDNA, one strand shown
How it was run: as §1

EHF = target: T5, EHF (Homo sapiens, UniProt Q9NZC4 1-300); conditions: protein: recombinant; tags: N-terminal GST; dsDNA, one strand shown
T5 sequence: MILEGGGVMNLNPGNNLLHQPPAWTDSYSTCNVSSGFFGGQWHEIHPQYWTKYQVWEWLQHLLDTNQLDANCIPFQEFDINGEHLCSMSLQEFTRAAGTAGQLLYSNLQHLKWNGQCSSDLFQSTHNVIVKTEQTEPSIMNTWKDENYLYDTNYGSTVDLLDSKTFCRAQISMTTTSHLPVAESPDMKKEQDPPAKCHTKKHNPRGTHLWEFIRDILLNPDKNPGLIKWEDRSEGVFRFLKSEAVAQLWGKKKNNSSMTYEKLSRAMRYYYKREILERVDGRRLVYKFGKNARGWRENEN
How it was run: as §1

SPI1 = SPI1 (Homo sapiens, UniProt P17947 1-270); conditions: protein: recombinant; tags: N-terminal GST; dsDNA, one strand shown
How it was run: as §1

SPIB = SPIB (Homo sapiens, UniProt Q01892 1-262); conditions: protein: recombinant; tags: N-terminal GST; dsDNA, one strand shown
How it was run: as §1

ELK3 = target: T6, ELK3 (Homo sapiens, UniProt P41970 1-407); conditions: protein: recombinant; tags: N-terminal GST; dsDNA, one strand shown
T6 sequence: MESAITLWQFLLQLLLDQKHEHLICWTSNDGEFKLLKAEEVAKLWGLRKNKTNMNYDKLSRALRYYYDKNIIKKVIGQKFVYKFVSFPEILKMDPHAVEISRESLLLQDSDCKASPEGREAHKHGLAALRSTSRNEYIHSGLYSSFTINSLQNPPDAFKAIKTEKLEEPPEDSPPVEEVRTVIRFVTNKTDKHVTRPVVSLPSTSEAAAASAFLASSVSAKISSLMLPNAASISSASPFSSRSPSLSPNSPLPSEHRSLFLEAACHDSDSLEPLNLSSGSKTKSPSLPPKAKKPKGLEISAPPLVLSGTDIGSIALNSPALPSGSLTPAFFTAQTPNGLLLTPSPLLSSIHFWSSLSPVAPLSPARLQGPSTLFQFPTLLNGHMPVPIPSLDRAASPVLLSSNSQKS
How it was run: as §1

FEV = target: T7, FEV (Homo sapiens, UniProt Q99581 1-238); conditions: protein: recombinant; tags: N-terminal GST; dsDNA, one strand shown
T7 sequence: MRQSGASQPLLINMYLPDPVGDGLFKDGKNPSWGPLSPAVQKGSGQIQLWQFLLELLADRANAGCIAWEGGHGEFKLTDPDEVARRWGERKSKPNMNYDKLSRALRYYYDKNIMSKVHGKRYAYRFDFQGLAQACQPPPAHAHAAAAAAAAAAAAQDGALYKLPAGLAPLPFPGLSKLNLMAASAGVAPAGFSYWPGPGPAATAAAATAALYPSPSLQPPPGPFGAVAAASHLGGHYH
How it was run: as §1

ETV5 = ETV5 (Homo sapiens, UniProt P41161 1-510); conditions: protein: recombinant; tags: N-terminal GST; dsDNA, one strand shown
How it was run: as §1

HSF1 = HSF1 (Homo sapiens, UniProt Q00613 1-529); conditions: protein: recombinant; tags: N-terminal GST; chain copies: 3; dsDNA, one strand shown
How it was run: as §1

SPIC = target: T8, SPIC (Homo sapiens, UniProt Q8N5J4 1-248); conditions: protein: recombinant; tags: N-terminal GST; dsDNA, one strand shown
T8 sequence: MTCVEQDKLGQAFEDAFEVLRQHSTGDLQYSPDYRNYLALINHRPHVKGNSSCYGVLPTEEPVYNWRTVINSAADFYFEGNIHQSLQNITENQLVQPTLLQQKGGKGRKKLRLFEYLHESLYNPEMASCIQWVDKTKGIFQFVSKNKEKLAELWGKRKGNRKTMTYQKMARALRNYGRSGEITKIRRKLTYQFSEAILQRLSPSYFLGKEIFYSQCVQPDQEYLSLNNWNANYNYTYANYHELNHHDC
How it was run: as §1

ELF4 = ELF4 (Homo sapiens, UniProt Q99607 1-663); conditions: protein: recombinant; tags: N-terminal GST; dsDNA, one strand shown
How it was run: as §1

ELK4 = target: T9, ELK4 (Homo sapiens, UniProt P28324-2 1-405); conditions: protein: recombinant; tags: N-terminal GST; dsDNA, one strand shown
T9 sequence: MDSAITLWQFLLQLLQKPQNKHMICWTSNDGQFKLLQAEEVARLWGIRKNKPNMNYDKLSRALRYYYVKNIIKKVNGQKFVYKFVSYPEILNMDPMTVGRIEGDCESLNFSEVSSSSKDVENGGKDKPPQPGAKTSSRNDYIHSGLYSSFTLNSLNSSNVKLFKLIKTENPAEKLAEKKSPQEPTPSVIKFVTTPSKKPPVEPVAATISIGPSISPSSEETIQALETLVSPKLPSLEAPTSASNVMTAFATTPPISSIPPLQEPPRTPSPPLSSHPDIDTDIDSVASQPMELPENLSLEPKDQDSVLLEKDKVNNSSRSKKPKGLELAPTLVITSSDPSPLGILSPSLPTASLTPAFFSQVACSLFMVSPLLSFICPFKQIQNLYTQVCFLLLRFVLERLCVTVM
How it was run: as §1

ETV2 = target: T10, ETV2 (Homo sapiens, UniProt O00321 1-342); conditions: protein: recombinant; tags: N-terminal GST; dsDNA, one strand shown
T10 sequence: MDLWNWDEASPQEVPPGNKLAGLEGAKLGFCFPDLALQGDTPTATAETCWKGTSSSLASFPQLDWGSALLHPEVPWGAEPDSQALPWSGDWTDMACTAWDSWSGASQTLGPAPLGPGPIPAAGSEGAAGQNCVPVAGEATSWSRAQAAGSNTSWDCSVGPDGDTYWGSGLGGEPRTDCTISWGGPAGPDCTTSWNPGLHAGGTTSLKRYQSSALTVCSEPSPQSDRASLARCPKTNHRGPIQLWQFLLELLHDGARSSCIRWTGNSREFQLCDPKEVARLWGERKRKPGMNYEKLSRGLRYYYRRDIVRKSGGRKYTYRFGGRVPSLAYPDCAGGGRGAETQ
How it was run: as §1

ELF3 = target: T11, ELF3 (Homo sapiens, UniProt P78545 1-371); conditions: protein: recombinant; tags: N-terminal GST; dsDNA, one strand shown
T11 sequence: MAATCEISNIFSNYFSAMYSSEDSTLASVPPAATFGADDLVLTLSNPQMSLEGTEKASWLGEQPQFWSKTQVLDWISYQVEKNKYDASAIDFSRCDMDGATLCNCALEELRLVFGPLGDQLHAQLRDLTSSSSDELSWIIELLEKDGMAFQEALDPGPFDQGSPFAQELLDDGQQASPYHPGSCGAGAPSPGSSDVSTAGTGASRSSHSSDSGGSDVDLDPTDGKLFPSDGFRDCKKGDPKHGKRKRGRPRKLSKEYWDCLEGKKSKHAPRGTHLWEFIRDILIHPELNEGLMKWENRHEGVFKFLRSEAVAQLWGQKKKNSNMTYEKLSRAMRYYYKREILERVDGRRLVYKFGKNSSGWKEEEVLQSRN
How it was run: as §1

CRX = CRX (Homo sapiens, UniProt O43186 1-299); conditions: protein: recombinant; tags: N-terminal GST; dsDNA, one strand shown
How it was run: as §1

ETV1 = ETV1 (Homo sapiens, UniProt P50549 1-477); conditions: protein: recombinant; tags: N-terminal GST; dsDNA, one strand shown
How it was run: as §1

Chain of ELF4 (Q99607 whole entry): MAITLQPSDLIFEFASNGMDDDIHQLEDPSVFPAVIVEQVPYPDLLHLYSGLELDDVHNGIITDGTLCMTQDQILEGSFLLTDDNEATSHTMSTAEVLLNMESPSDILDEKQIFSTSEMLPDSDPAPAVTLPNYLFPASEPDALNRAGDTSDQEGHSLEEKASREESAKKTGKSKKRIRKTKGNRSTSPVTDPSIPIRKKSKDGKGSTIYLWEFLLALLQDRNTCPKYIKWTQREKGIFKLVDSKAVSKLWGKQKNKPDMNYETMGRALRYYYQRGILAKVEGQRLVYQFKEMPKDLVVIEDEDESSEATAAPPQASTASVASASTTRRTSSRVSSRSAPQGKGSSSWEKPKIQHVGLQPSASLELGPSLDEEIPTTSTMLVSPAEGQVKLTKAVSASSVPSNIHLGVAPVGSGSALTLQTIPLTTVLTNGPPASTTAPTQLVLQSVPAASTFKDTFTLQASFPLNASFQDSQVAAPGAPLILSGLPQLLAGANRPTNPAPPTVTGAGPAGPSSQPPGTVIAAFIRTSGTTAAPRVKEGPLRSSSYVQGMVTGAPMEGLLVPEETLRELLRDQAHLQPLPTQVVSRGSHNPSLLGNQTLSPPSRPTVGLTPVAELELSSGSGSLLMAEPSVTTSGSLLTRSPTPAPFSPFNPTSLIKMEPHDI
Chain of ETV1 (P50549 whole entry): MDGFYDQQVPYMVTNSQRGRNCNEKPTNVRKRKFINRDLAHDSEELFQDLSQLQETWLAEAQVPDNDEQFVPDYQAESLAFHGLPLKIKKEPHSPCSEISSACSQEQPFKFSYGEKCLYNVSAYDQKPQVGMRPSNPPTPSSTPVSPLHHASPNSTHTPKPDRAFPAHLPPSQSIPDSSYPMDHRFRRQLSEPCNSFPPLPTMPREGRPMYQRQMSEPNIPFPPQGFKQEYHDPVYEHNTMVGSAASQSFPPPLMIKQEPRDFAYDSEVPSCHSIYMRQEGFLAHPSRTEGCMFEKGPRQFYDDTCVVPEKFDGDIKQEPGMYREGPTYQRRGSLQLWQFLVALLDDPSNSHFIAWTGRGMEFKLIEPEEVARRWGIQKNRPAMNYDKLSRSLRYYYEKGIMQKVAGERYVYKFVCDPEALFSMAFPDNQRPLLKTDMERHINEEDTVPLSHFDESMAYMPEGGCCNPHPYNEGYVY
Chain of ELF1 (P32519 whole entry): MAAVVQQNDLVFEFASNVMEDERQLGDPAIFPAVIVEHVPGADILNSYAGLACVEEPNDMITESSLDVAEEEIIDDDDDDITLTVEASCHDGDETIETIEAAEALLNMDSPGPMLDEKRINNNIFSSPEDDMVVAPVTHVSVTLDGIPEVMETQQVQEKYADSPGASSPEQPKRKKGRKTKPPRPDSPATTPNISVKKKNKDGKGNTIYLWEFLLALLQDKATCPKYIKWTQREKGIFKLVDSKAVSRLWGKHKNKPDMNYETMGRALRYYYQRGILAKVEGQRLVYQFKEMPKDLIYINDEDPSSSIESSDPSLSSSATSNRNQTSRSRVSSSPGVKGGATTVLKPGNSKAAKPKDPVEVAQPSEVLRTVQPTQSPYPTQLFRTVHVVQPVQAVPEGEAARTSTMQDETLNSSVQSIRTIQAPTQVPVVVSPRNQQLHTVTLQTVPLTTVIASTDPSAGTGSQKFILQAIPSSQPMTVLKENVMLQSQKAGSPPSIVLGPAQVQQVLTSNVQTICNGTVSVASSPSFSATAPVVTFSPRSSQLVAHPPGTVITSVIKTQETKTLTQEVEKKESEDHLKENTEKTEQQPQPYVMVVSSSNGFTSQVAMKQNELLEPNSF
Chain of ETV5 (P41161 whole entry): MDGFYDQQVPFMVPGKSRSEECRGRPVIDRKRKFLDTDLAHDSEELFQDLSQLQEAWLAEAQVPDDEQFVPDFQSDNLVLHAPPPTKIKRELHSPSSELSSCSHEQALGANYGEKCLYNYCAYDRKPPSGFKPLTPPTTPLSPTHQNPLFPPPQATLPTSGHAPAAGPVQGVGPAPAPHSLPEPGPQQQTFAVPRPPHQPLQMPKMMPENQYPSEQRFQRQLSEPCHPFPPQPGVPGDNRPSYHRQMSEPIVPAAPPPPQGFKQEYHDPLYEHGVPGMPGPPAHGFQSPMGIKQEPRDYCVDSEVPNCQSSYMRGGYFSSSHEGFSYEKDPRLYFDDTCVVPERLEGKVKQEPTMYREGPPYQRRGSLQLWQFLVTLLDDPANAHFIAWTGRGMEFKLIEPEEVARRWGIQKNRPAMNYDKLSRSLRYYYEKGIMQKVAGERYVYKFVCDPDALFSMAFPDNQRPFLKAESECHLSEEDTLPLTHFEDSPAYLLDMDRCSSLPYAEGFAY
Chain of HSF1 (Q00613 whole entry): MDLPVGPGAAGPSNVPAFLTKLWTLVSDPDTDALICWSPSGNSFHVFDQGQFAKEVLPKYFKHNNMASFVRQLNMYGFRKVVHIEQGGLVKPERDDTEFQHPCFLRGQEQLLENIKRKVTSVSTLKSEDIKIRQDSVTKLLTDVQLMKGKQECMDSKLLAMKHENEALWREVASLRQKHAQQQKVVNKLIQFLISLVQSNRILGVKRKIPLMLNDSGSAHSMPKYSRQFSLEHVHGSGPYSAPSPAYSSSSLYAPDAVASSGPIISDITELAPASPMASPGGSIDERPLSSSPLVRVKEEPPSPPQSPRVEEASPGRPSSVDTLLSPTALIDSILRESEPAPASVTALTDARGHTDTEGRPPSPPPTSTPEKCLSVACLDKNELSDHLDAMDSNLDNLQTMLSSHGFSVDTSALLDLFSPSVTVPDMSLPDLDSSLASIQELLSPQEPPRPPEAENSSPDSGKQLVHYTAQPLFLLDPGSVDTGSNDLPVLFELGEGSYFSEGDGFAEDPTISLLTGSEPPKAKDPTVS
Chain of SPIB (Q01892 whole entry): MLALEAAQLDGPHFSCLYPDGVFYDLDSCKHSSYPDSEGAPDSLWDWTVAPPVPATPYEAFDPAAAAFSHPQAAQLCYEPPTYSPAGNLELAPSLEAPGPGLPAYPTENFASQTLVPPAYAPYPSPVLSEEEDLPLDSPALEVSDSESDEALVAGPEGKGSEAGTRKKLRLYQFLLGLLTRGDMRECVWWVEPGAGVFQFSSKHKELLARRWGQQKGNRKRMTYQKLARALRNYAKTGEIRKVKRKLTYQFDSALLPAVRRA
Chain of CRX (O43186 whole entry): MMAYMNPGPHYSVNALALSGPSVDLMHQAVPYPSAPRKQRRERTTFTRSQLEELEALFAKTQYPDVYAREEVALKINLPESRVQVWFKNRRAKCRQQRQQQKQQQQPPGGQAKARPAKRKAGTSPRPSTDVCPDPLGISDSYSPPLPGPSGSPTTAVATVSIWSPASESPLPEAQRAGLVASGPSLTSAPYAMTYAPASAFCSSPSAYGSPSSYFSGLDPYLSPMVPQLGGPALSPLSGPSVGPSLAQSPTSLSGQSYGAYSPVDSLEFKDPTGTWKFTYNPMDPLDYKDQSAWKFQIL

Q: Which results are given for TGCTTC?
A: binding signal (FLI1): 2.13 fold enrichment (6-mer frequency, TF over GST control); binding signal (ELK1): 2.3 fold enrichment (6-mer frequency, TF over GST control); binding signal (GABPA): 2.09 fold enrichment (6-mer frequency, TF over GST control); binding signal (ERG): 2.37 fold enrichment (6-mer frequency, TF over GST control); binding signal (ELF1): 2 fold enrichment (6-mer frequency, TF over GST control); binding signal (EHF): 2.16 fold enrichment (6-mer frequency, TF over GST control); binding signal (SPI1): 2.24 fold enrichment (6-mer frequency, TF over GST control); binding signal (SPIB): 2.31 fold enrichment (6-mer frequency, TF over GST control); binding signal (ELK3): 2.47 fold enrichment (6-mer frequency, TF over GST control); binding signal (FEV): 2.29 fold enrichment (6-mer frequency, TF over GST control); binding signal (ETV5): 2.1 fold enrichment (6-mer frequency, TF over GST control); binding signal (HSF1): 1.49 fold enrichment (6-mer frequency, TF over GST control); binding signal (SPIC): 2.35 fold enrichment (6-mer frequency, TF over GST control); binding signal (ELF4): 1.98 fold enrichment (6-mer frequency, TF over GST control); binding signal (ELK4): 2.01 fold enrichment (6-mer frequency, TF over GST control); binding signal (ETV2): 2.38 fold enrichment (6-mer frequency, TF over GST control); binding signal (ELF3): 2.25 fold enrichment (6-mer frequency, TF over GST control); binding signal (CRX): 1.22 fold enrichment (6-mer frequency, TF over GST control); binding signal (ETV1): 2.19 fold enrichment (6-mer frequency, TF over GST control)
